Vc quorum ag – inducers of Vibrio cholerae quorum light production without autoinducers, primary screen, BH1578 luxS cqsA deficient, single point; V. cholerae BH1578 lux reporter, luminescence, 6 h; activation, % at 18.7 µM; hit rate 0.16% among 350,000; in the data active means activation mostly above about 9.7%, no sharp cut-off
Mtb FBA inh – Mtb FBA enzyme inhibitors, primary screen, biochemical, fluorescence, strain H37Rv | Fructose-bisphosphate aldolase (Mycobacterium tuberculosis (strain ATCC 25618 / H37Rv)), … | hit rate 2.3% among 360,000 | inhibition, % at 1 µM | purified M. tuberculosis FBA, fluorescence read-out; in the data active means inhibition above about 27%;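 further: 0% = vehicle and 100% = reference inhibitor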
Target sequence (P9WQA3 whole entry, looked up): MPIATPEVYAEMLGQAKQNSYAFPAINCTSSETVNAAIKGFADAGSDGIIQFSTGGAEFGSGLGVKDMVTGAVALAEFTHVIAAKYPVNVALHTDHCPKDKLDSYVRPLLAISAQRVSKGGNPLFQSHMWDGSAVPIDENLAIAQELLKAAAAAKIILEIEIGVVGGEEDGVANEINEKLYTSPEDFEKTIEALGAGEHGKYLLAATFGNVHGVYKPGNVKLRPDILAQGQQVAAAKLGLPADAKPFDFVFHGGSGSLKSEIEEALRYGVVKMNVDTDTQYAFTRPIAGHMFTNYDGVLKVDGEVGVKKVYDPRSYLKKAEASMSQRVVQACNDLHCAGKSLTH
SARS 3CLpro inh – SARS-CoV 3CLpro protease inhibitors, primary screen, biochemical, quenched FRET. Replicase polyprotein 1ab (Severe acute respiratory syndrome coronavirus), P0C6X7. recombinant SARS-CoV 3CLpro, quenched FRET peptide cleavage. inhibition, % at 6 µM. hit rate 0.14% among 290,000; in the data active means inhibition above about 12%
PrPC TRFRET – inhibitors of human cell surface prion protein PrPC, primary screen, cell-based, TR-FRET; TR-FRET read-out; hit rate 0.43% among 370,000; inhibition, % at 13.8 µM; Major prion protein (Homo sapiens), P04156; in the data active means inhibition above about 24%; further: 0% = median of the test wells and 100% = reference compound wells
GDH-TPI inh – GDH-TPI coupling enzyme inhibitors, primary screen, artefact control for M. tuberculosis FBA inhibitor project, biochemical, absorbance, full deck. GDH-TPI coupled enzyme counterscreen, NADH absorbance. inhibition, % at 4.8 µM. hit rate 1.2% among 360,000. AID 588335, 2011; in the data active means inhibition above about 30%;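 further: 0% = DMSO wells and 100% = wells lacking the enzyme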
Numbers without * were called inactive; i = inactive; . = no result given; + = active, no number. The list is not random: actives were taken first. Their share in the collection is about 3.9%.

SMILES	Vc quorum ag	Mtb FBA inh	SARS 3CLpro inh	PrPC TRFRET	GDH-TPI inh
O=C1C=C(c2ccc(CO)cc2)C[C@@H](c2ccc(F)cc2)C1	0	-3	.	-7	1
CN1CCC(N(C)c2ncnc3ccc(Br)cc23)CC1	-1	-1	1	12	8
COc1ccc(/C=C/C(=O)NC(=S)NNC(=O)Cc2cccs2)cc1	i	7	6	1	41*
COC(=O)c1ccc(-c2nc3ccccc3[nH]2)cc1	i	+	2	13	19
Cc1ccc(C(=O)c2c3ccc(C(F)(F)F)cc3[n+]([O-])n2CCCC(N)=O)cc1	i	0	.	6	15
CCOc1ccc(C(C)=O)cc1CSc1nc2nc(C)cc(C)n2n1	-2	-1	-5	10	11
Cc1cccc(C(=O)N=c2c(C#N)cc3c(=O)n4cccc(C)c4nc3n2Cc2ccco2)c1	-1	168*	-1	-3	8
COc1cccc(-c2nc3ccccc3s2)c1O	0	6	-2	1	-3
COC(=O)[C@H](CC(C)C)N(CCCc1cn(CC2CCCCC2)nn1)S(=O)(=O)c1ccc(F)cc1Br	.	.	.	12	.
Cc1cc(OCC(=O)Nc2ccc(S(=O)(=O)N3CCN(C)CC3)cc2)ccc1Cl	0	141*	-2	0	1
COc1ccc(-c2c(NC(=O)c3ccco3)oc3ccccc3c2=O)cc1	i	1	4	-6	40*
Nc1c(C(=O)OCC2CCCO2)c2nc3ccccc3nc2n1Cc1cccs1 (stereo not drawn)	0	163*	-6	-11	22
OCCN1CCN(c2ncnc3c2sc2nc(N4CCOCC4)c4c(c23)CCC4)CC1	0	20	-10	7	44*
CCOc1ccc(-c2c(C(=O)N/N=C/c3c[nH]c4ccccc34)nnn2-c2nonc2N)cc1	0	-2	11	-8	40*
N#CCS(=O)(=O)c1cccc[n+]1[O-]	.	.	.	5	.
COCCNC(=O)c1cc2c(=O)n3cccc(C)c3nc2n1C	0	19	.	-5	9
Cc1ccc(N=C2NC(=O)/C(=C/c3cccnc3)S2)c(C)c1	1	-1	4	2	33*
CN(C)Cc1c(O)ccc2c(-c3ccccc3)cc(=O)oc12	i	10	1	-22	3
COc1ccc(-c2cc(C(F)(F)F)nc(SCC(=O)NCc3ccco3)n2)cc1OC	-2	5	1	-8	31*
Cc1ccc(Cn2c(N)c(S(=O)(=O)c3cccs3)c3nc4ccccc4nc32)cc1	3	18	-12	-1	8
O=C(CSc1ccc(Cl)cc1)NNC(=O)c1ccco1	-2	3	-2	-3	-6
Cc1cccn2c(=O)c3cc(C#N)c(=NC(=O)c4ccco4)n(Cc4ccco4)c3nc12	0	+	-2	-13	9
COCCNC(=O)c1c(N)n(CCCn2ccnc2)c2nc3ccccc3nc12	i	132*	-2	-3	16
CCNC(=O)C1CCCN(C(=O)c2ccc3ccccc3c2)CC1 (stereo not drawn)	i	2	.	-5	12
Cc1cc(CN(C)C(=O)c2cc(COc3ccc4ncccc4c3)on2)on1	1	2	2	17	-2
SMILES	Vc quorum ag	Mtb FBA inh	SARS 3CLpro inh	PrPC TRFRET	GDH-TPI inh
CC(=O)Nc1ccc(C(=O)COC(=O)C2CC2C)c(F)c1 (stereo not drawn)	i	0	.	0	-10
Cc1noc(C)c1NC(=O)N(C)C[C@H]1Oc2ccc(NC(=O)Nc3ccc(C(F)(F)F)cc3)cc2C(=O)N([C@H](C)CO)C[C@@H]1C	0	1	.	-2	7
COc1cc(/C=N/NC(=S)NCCN2CCOCC2)ccc1O	0	2	-3	-4	48*
O=C(/C=C/c1cccs1)Nc1cccc(NC(=O)/C=C/c2cccs2)n1	0	0	3	6	57*
CCCCN(CCO)c1ncnc2sc(-c3ccccc3)cc12	6	14	-5	-5	31*
Cc1ncc(CO)c(CO)c1O	i	4	.	5	10
CCCCn1c(N)c(S(=O)(=O)c2ccc(C)cc2)c2nc3ccccc3nc21	-1	116*	1	16	18
Cc1cccc(C)c1NC(=O)CSc1nc(COc2ccccc2)nc2ccccc12	i	-1	-1	2	4
COc1ccc(-c2nc3cc(C)ccn3c2NCC2CCCO2)cc1OC (stereo not drawn)	i	4	-8	1	0
Cc1cc(OCC(=O)N[C@H](C(=O)O)c2ccccc2)c2c3c(c(=O)oc2c1)CCC3	0	114*	1	4	4
Cc1nc(-c2ccccc2)cc(=O)[nH]1	0	1	1	7	-3
CNc1cncc(-c2ccc(OC)cc2)n1	-1	172*	.	-7	19
COC(=O)/C(=C\c1c(OC)cc(OC)cc1OC)C(=O)c1ccc2c(c1)OCO2	i	0	.	-5	8
Cc1ccc(-c2cc(C(=O)O)c3cc(Br)ccc3n2)o1	0	5	-5	11	19
CSCCC(NC(=O)c1ccco1)C(=O)N1CC=C(c2ccccc2)CC1 (stereo not drawn)	i	0	4	-12	6
O=C(Cn1c2c(c(-c3ccccc3Cl)cc1=O)CCC2)NCCCN1CCOCC1	0	15	-3	-5	31*
Cc1cccn2cc(-c3ccc(Cl)cc3)nc12	0	20	1	-10	6
Cc1ccc2nc3c(cc(C(=O)NCC4CCCO4)c(=N)n3C3CCCC3)c(=O)n2c1 (stereo not drawn)	0	+	-8	-42	6
CN1/C(=C\C=N\NC(=O)c2ccc(O)cc2)C(C)(C)c2ccccc21	0	-4	4	8	40*
C=C1CC(COc2ccc3c(C)c(Cl)c(=O)oc3c2)(c2ccccc2)OC1=O (stereo not drawn)	i	121*	.	16	19
CC1(C)Cc2c(cnn2-c2ccc(F)cc2)C(NC(=O)c2ccc(=O)oc2)C1 (stereo not drawn)	i	-2	1	-4	41*
CCc1cc(=O)oc2c3c(cc(OCC(=O)NCCN4CCOCC4)c12)OC(C)(C)CC3	0	176*	2	10	15
CCc1nn(C)c(N)c1C	0	-1	-4	6	5
N#Cc1c(-c2ccccc2)cc(-c2ccc3c(c2)OCO3)[nH]c1=O	i	15	.	4	10
COc1cc(/C=N/Nc2nc3ccccc3s2)cc([N+](=O)[O-])c1O	0	0	1	1	70*
CCOP(=O)(OCC)c1nc(-c2ccc(C)cc2)oc1N1CCOCC1	-7	169*	2	-3	15
CCCCNc1c(-c2ccc(SC3CCCCC3)cc2)nc2ccccn12	-1	50*	.	-1	20
NC(=O)C1CCN(C(=O)c2cc(-c3ccc(Cl)cc3)nc3ccccc23)CC1	i	0	.	-10	18
Cc1c(CC(=O)N2C[C@H]3C[C@@H](C2)c2cccc(=O)n2C3)c(=O)oc2c(C)c(O)ccc12	0	+	1	-4	11
